One assay deals with PGR (gene 5241) (UniProt P06401). The assay can be described thus: TOX21_PR_LUC_Followup_Antagonist: Tox21 HEK293 Progesterone Receptor (PR) Antagonism Luciferase Follow-Up Assay (AID 2283938; active = hit-call score of the fitted dose curve at least 0.9, where 1 is the maximum;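 note: curve fitted upward as signal gain over DMSO baseline despite antagonist label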). In short, it runs like this: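 HEK293-PR-A-luc cells, 3,000/well, preincubated 5 h at 37C before compound addition in DMSO; 16 h compound exposure at 37C. ONE-Glo luciferase luminescence read after 30 min at room temperature, fitted relative to DMSO baseline.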

Assay [1] can be described thus: TOX21_PR_LUC_Followup_Antagonist_viability: Viability Assessment in the Tox21 HEK293 Progesterone Receptor (PR) Antagonism Luciferase Follow-Up Assay (AID 2283940; active = hit-call score of the fitted dose curve at least 0.9, where 1 is the maximum). In short, it runs like this:
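Viability counter-readout: cellular ATP measured by luciferase luminescence after 16 h compound exposure at 37C of HEK293-PR-A-luc cells, which had been cultured in charcoal-stripped serum and seeded 5 h beforehand.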

The nature of assay [2]: TOX21_PR_LUC_Followup_Agonist_viability: Viability Assessment in the Tox21 HEK293 Progesterone Receptor (PR) Agonism Luciferase Follow-Up Assay (AID 2283941; active = hit-call score of the fitted dose curve at least 0.9, where 1 is the maximum;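 note: loss of signal means cytotoxicity so actives lower viability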). The method in brief: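 Cytotoxicity counter-readout in the PR-A luciferase reporter line HEK293, with 16 h compound exposure at 37C after cells were cultured in charcoal-stripped serum. Cellular ATP quantified by CellTiter-Glo luminescence.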

Assay [3] can be described thus: CCTE_Harrill_HTTr_Viability_DMEM_6hr: (Pilot) CCTE's 6-hour Cell Viability Assessment for the High-Throughput Transcriptomics (HTTr) Platform, in MCF-7 cells cultured in DMEM + 10% fetal bovine serum, Harrill Lab (AID 2283973). The method in brief:
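Propidium iodide uptake imaged by high-content analysis after six hours of chemical treatment in an eight-concentration series. Cells: MCF-7 grown in DMEM with 10% fetal bovine serum; DMSO as baseline.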

Assay [4] is described as follows: CCTE_Harrill_HTTr_Viability_DMEM_12hr: (Pilot) CCTE's 12-hour Cell Viability Assessment for the High-Throughput Transcriptomics (HTTr) Platform, in MCF-7 cells cultured in DMEM + 10% fetal bovine serum, Harrill Lab (AID 2283974). In short, it runs like this:
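Propidium iodide dye exclusion imaged by high-content microscopy after 12 h chemical exposure (eight concentrations) of MCF-7 cells grown in DMEM plus 10% FBS; values fitted in both directions relative to DMSO.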

A short description of assay [5]: CCTE_Harrill_HTTr_Viability_DMEM_24hr: (Pilot) CCTE's 24-hour Cell Viability Assessment for the High-Throughput Transcriptomics (HTTr) Platform, in MCF-7 cells cultured in DMEM + 10% fetal bovine serum, Harrill Lab (AID 2283975). The method in brief: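 Pilot study: propidium iodide dye exclusion, imaged by high content microscopy, after 24 h compound exposure (eight concentrations) in MCF-7 cultured in DMEM + 10% fetal bovine serum; DMSO served as negative control and baseline.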

A short description of assay [6]: CCTE_Harrill_HTTr_Viability_PRF_DMEM_6hr: (Pilot) CCTE's 6-hour Cell Viability Assessment for the High-Throughput Transcriptomics (HTTr) Platform, in MCF-7 cells cultured phenol red-free DMEM + 10% charcoal-stripped fetal bovine serum, Harrill Lab (AID 2283976). In short, it runs like this:
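Membrane integrity by high-content imaging of propidium iodide uptake, six hours after dosing with eight concentrations. Cells: MCF-7 grown in phenol red-free DMEM plus 10% charcoal-stripped serum; DMSO serves as baseline for bidirectional fits.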

Assay [7] can be described thus: CCTE_Harrill_HTTr_Viability_PRF_DMEM_12hr: (Pilot) CCTE's 12-hour Cell Viability Assessment for the High-Throughput Transcriptomics (HTTr) Platform, in MCF-7 cells cultured in phenol red-free DMEM + 10% charcoal-stripped fetal bovine serum, Harrill Lab (AID 2283977). In short, it runs like this: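 Membrane integrity was scored via propidium iodide dye exclusion imaging, fitted in both directions relative to DMSO. Compounds ran as eight-point dilutions for 12 hours on MCF-7 grown in phenol red-free DMEM plus 10% charcoal-stripped serum.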

Assay [8] has as its target T1, Thyroid hormone receptor alpha (Rattus norvegicus) + Thyroid hormone receptor beta (Rattus norvegicus) (UniProt P18113+P63059). Kind of assay: TOX21_TR_LUC_GH3_Antagonist_Followup: Tox21 GH3 Thyroid Hormone Receptor Antagonism Luciferase Follow-Up Assay (AID 2283942; active = hit-call score of the fitted dose curve at least 0.9, where 1 is the maximum). The method in brief: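 Loss of T3-driven (1.0 nM final) reporter activity in GH3 cells was read by ONE-Glo luminescence after 24 h incubation at 37C; 15-point compound series spanned 92 uM to 5nM final, 1,500 cells/well.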

Assay [9] concerns the target THRA (gene 7067) (UniProt P10827). Kind of assay: TOX21_TRA_COA_Antagonist_Followup_ratio: Tox21 Thyroid Hormone Receptor alpha Antagonism through Coactivator Recruitment Follow-Up Assay, Ratio (AID 2283953; active = hit-call score of the fitted dose curve at least 0.9, where 1 is the maximum). The method in brief: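 GST-TRα LBD 2.5 nM, BSA 0.10%, + cpd; then FITC-SRC-2 peptide 200 nM + Tb-anti-GST Ab 2 nM. TR-FRET ratio 520/495 nm. Norm: DMSO = 0%, T3 = 100%.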

The target of assay [10] is THRB (gene 7068) (UniProt P10828). The assay can be described thus: TOX21_TRB_BLA_Antagonist_Followup_ratio: Tox21 Thyroid Hormone Receptor beta Antagonism Beta-lactamase (BLA) Follow-Up Assay, Ratio (AID 2283958; active = hit-call score of the fitted dose curve at least 0.9, where 1 is the maximum). The method in brief: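 Beta-lactamase reporter ratio (460/530 nm, CCF4-AM substrate, 2 h room temperature) was read in TRb-bla HEK293T cells after 18 h compound treatment (11 concentrations, triplicate) at 37C in 2% charcoal-stripped FBS medium. Loss of signal fitted against DMSO.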

Assay [11] can be described thus: TOX21_TRB_BLA_Antagonist_Followup_viability: Viability Assessment in the Tox21 Thyroid Hormone Receptor beta Antagonism Beta-lactamase (BLA) Follow-Up Assay (AID 2283961; active = hit-call score of the fitted dose curve at least 0.9, where 1 is the maximum). In short, it runs like this: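 HEK293T cells with GAL4-human TRβ LBD and UAS-bla reporter, 3,000 cells/well in 2% charcoal-stripped FBS medium; 11-point concentrations in triplicate, 18 h at 37C. Viability from ATP by CellTiter-Glo luminescence, 30 min RT, same plates.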

In assay [12] the target is THRB (gene 7068) (UniProt P10828). The assay can be described thus: TOX21_TRB_COA_Antagonist_Followup_ratio: Tox21 Thyroid Hormone Receptor beta Antagonism through Coactivator Recruitment Follow-Up Assay, Ratio (AID 2283967; active = hit-call score of the fitted dose curve at least 0.9, where 1 is the maximum). The method in brief:
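Coactivator recruitment to the GST-tagged TRb ligand-binding domain (5.0 nM) was read as the 520/495 nm TR-FRET ratio, using 200 nM fluorescein SRC-2 peptide and 2 nM terbium anti-GST. Scaled between DMSO and T3 wells; loss of signal fitted.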

Assay [13] in a line: TOX21_TR_RXR_BLA_Antagonist_Followup_viability: Viability Assessment in the Tox21 Thyroid Hormone Receptor beta Retinoid X Receptor alpha (RXRa) Antagonism Beta-lactamase (BLA) Follow-Up Assay (AID 2283979; active = hit-call score of the fitted dose curve at least 0.9, where 1 is the maximum). In short, it runs like this:
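Follow-up compounds (11 concentrations, triplicate) were incubated 16 h at 37C/5% CO2 with HEK293T RXRa-bla cells seeded at 2,500/well in charcoal-stripped-serum medium. ATP content by CellTiter-Glo luminescence gave viability; curves fitted in both directions against DMSO.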

Assay [14] addresses T1, Thyroid hormone receptor alpha (Rattus norvegicus) + Thyroid hormone receptor beta (Rattus norvegicus). Kind of assay: TOX21_TR_LUC_GH3_Agonist_Followup: Tox21 GH3 Thyroid Hormone Receptor Agonism Luciferase Follow-Up Assay (AID 2283939; active = hit-call score of the fitted dose curve at least 0.9, where 1 is the maximum). In short, it runs like this:
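Agonist-mode confirmatory run: 15 concentrations (5 nM to 92 uM final) on GH3 rat pituitary cells, 24 h at 37C/5% CO2, T3 as positive control. Luminescence read with ONE-Glo after 30 min.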

The target of assay [15] is THRA (gene 7067) (UniProt P10827). Kind of assay: TOX21_TRA_COA_Agonist_Followup_ratio: Tox21 Thyroid Hormone Receptor alpha Agonism through Coactivator Recruitment Follow-Up Assay, Ratio (AID 2283948). In short, it runs like this: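 Cell-free TR-FRET: GST-tagged TRα LBD (2.5 nM) with 0.10% BSA and compound, then fluorescein-SRC-2 peptide (200 nM) and Tb-anti-GST antibody (2 nM). Readout 520:495 nm ratio (ex 340 nm), normalized to DMSO (0%) and T3 (100%).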

Assay [16] concerns the target THRB (gene 7068) (UniProt P10828). Kind of assay: TOX21_TRB_COA_Agonist_Followup_ratio: Tox21 Thyroid Hormone Receptor beta Agonism through Coactivator Recruitment Follow-Up Assay, Ratio (AID 2283963). The method in brief: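 GST-TRb LBD 5.0 nM + 0.10% BSA + cpd; add fluorescein-SRC-2 200 nM / Tb anti-GST Ab 2 nM; TR-FRET ex 340, em 520:495; norm DMSO 0%, T3 100%.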

The target of assay [17] is Retinoic acid receptor RXR-alpha (Homo sapiens) (UniProt P19793). The assay can be described thus: TOX21_TR_RXR_BLA_Agonist_Followup_ratio: Tox21 Thyroid Hormone Receptor beta Retinoid X Receptor alpha (RXRa) Agonism Beta-lactamase (BLA) Follow-Up Assay, Ratio (AID 2283968; active = hit-call score of the fitted dose curve at least 0.9, where 1 is the maximum). The method in brief: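 Agonist mode: compounds given to RXRa-bla HEK293T cells at 11 concentrations, triplicate, 16 h at 37C/5% CO2. Readout is the 460:530 nm blue/green ratio after 2 h substrate loading at room temperature; DMSO baseline, 9-cis retinoic acid control.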

Assay [18] can be described thus: TOX21_TR_RXR_BLA_Agonist_Followup_viability: Viability Assessment in the Tox21 Thyroid Hormone Receptor beta Retinoid X Receptor alpha (RXRa) Agonism Beta-lactamase (BLA) Follow-Up Assay (AID 2283970; active = hit-call score of the fitted dose curve at least 0.9, where 1 is the maximum). The method in brief: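 CellTiter-Glo ATP luciferase read-out of cell viability, multiplexed with the beta-lactamase reporter run. RXRa-bla HEK293T cells in charcoal-stripped serum medium were exposed 16 h at 37C; data fitted both directions relative to DMSO.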

For assay [19], the target named is Retinoic acid receptor RXR-alpha (Homo sapiens) (UniProt P19793). The assay can be described thus: TOX21_TR_RXR_BLA_Antagonist_Followup_ratio: Tox21 Thyroid Hormone Receptor beta Retinoid X Receptor alpha (RXRa) Antagonism Beta-lactamase (BLA) Follow-Up Assay, Ratio (AID 2283972; active = hit-call score of the fitted dose curve at least 0.9, where 1 is the maximum). In short, it runs like this:
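RXRa-UAS-bla HEK293T cells, 2,500/well in phenol red-free DMEM with 2% charcoal-stripped FBS, 5 h attachment, then compounds (11 concentrations, triplicate) for 16 h at 37C; FRET-B/GCCF4-AM substrate 2 h RT; 460:530 nm ratio, loss of signal vs DMSO.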

SMILES strings stand for the structures. Results filed as inconclusive are left out. Activity calls are given as the source filed them. Rule for the calls, unless noted: active = hit-call score of the fitted dose curve at least 0.9, where 1 is the maximum; inactive = score below 0.9.

Sequence of THRB (gene 7068) (P10828 whole entry, looked up, the tested form may be a part): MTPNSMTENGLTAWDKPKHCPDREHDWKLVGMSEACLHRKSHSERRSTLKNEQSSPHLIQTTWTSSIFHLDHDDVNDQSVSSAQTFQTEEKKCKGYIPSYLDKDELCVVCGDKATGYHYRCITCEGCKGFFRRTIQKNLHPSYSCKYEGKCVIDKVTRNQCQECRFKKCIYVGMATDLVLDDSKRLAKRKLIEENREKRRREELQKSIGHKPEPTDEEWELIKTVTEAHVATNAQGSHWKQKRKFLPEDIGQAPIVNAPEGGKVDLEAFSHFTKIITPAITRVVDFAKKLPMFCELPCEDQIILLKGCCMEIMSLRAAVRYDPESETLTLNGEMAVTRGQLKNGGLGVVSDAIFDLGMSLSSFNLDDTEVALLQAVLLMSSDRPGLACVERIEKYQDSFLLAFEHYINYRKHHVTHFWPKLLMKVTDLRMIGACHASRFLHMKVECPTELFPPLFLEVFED
Sequence of THRA (gene 7067) (P10827 whole entry, looked up, the tested form may be a part): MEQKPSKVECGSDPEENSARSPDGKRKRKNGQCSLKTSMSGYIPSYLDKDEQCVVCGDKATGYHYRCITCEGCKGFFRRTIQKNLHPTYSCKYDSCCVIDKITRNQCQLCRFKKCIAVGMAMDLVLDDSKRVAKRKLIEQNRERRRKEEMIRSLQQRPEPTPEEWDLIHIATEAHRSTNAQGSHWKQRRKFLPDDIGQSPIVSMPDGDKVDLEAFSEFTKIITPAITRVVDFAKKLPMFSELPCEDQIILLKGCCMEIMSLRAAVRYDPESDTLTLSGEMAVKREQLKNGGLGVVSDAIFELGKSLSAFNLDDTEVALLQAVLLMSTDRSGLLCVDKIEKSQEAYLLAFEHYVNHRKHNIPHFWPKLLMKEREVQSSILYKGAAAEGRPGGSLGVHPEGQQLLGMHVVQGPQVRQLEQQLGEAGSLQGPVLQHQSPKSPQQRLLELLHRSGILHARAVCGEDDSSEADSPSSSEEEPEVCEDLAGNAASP
T1 sequence (P63059 whole entry, looked up): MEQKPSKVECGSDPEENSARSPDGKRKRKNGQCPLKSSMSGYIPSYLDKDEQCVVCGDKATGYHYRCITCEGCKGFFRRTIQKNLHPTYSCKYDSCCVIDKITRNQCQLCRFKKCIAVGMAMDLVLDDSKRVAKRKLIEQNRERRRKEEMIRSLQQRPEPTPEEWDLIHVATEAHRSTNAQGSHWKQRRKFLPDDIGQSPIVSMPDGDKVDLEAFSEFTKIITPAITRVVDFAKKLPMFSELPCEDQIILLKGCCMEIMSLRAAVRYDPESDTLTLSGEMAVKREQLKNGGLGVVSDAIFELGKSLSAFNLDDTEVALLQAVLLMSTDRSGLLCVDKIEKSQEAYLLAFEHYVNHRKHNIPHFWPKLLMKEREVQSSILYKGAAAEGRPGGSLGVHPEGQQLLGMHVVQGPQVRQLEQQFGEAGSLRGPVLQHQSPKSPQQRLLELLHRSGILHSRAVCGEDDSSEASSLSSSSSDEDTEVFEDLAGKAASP
T1 sequence (P18113 whole entry, looked up): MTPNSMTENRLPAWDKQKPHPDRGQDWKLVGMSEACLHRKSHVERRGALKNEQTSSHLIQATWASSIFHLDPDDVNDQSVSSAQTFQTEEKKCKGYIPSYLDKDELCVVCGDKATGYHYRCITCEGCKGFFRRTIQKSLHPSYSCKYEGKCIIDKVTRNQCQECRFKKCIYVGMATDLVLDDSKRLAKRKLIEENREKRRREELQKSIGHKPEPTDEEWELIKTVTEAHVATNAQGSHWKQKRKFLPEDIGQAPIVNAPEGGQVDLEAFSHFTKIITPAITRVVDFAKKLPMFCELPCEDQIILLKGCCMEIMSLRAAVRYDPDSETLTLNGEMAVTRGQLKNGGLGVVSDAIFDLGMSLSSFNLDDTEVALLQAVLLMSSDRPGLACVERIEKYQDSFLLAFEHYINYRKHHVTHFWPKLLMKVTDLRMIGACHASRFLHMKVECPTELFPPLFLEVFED
Sequence of Retinoic acid receptor RXR-alpha (Homo sapiens) (P19793 whole entry, looked up): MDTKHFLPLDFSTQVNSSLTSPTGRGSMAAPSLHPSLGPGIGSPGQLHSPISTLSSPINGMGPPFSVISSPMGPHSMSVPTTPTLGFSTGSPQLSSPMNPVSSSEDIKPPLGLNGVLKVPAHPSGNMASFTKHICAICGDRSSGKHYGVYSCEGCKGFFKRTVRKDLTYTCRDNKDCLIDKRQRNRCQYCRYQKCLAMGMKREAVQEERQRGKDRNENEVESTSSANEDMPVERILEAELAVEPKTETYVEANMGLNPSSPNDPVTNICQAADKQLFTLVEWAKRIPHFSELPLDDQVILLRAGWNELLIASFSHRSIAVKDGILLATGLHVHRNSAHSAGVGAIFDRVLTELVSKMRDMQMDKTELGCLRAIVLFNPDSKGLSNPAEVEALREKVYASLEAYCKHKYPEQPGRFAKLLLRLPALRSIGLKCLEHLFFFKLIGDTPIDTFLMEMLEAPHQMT
Sequence of PGR (gene 5241) (P06401 whole entry, looked up): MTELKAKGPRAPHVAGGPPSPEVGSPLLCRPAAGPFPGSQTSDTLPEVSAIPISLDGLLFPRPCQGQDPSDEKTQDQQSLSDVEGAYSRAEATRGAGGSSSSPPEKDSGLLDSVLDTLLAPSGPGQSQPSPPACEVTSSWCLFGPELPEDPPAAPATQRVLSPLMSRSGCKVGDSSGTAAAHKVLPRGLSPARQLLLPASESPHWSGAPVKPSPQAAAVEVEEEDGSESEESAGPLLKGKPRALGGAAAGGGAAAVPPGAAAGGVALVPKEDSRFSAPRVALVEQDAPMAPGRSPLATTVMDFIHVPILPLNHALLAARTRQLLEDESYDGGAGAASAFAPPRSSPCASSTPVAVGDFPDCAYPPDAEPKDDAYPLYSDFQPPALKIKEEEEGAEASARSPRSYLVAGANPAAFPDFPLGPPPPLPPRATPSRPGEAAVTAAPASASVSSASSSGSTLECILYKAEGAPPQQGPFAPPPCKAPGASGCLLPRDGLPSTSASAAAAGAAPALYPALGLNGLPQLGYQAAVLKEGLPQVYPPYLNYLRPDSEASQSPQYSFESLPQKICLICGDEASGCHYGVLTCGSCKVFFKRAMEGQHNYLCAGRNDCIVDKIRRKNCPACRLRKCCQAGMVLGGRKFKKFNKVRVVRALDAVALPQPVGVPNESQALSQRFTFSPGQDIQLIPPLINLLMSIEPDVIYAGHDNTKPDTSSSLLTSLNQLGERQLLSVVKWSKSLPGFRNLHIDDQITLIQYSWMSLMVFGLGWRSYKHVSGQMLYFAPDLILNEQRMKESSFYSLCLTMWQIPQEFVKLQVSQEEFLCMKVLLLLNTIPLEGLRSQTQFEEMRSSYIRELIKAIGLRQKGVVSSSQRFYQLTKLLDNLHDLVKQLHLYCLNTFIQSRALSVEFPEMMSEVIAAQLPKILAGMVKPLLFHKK

By AC50 is commonly meant the midpoint of the concentration-response curve, whichever way the signal moves. Regarding `O=C(c1ccc(O)cc1O)c1ccc(O)cc1O`, the AC50 with PGR (gene 5241) is 68.3 µM (active). In addition, the outcome in [1] and in [2] was inactive.
Take `N[C@@H](Cc1cc(I)c(Oc2ccc(O)c(I)c2)c(I)c1)C(=O)O`: the outcome in [3], in assay [4], in [5], in assay [6] and in assay [7] was inactive.
For the compound `CC(C)CCCCCCc1ccc(O)cc1`, the result (with PGR (gene 5241); in assay [1]; in assay [2]; in assay [3]) was inactive. Moreover, the AC50 in assay [4] is 55.5 µM (active); in [5], 69.4 µM (active); in [6] it was 55.7 µM (active); in assay [7], 69.2 µM (active).
With `CC(=O)[C@H]1CC[C@H]2[C@@H]3CCC4=CC(=O)CC[C@]4(C)[C@H]3CC[C@]12C`, the result (in assay [8]; with THRA (gene 7067) [9]; with THRB (gene 7068) [10]; in [11]; with THRB (gene 7068) [12]; in assay [13]) was inactive.
For the compound `C=CCOC(Cn1ccnc1)c1ccc(Cl)cc1Cl` (configuration not stated), the outcome in assay [3], in [4], in assay [5], in assay [6] and in assay [7] was inactive.
For `Cc1nn(C)c(Oc2ccccc2)c1C=NOCc1ccc(C(=O)OC(C)(C)C)cc1`, the outcome in assay [3], in assay [4], in assay [5], in assay [6] and in [7] was inactive.
On to `S=C([S-])NCCNC(=S)[S-].[Mn+2]`, for which the outcome in assay [3], in assay [4], in assay [5], in assay [6] and in [7] was inactive.
On to `COC(=O)c1ccc(I)cc1S(=O)(=O)NC(=O)Nc1nc(C)nc(OC)n1`, for which the outcome (in [14]; in the assay with THRA (gene 7067) [15]; with THRB (gene 7068) [16]; in assay [17]; in [18]) was inactive.
As for `CCCN(CCC)C(=O)SCC`, the outcome (in [14]; with THRA (gene 7067) [15]; in the assay with THRB (gene 7068) [16]; in [17]) was inactive.
Turning to `CC(C)(c1ccc(O)cc1)c1ccc(O)cc1`, in the assay with PGR (gene 5241), the half-maximal activity concentration (AC50) was 33.3 µM (active). For the same compound, the call in assay [1], in [3], in assay [4], in assay [5], in assay [6] and in assay [7] was inactive.
For `CCNc1nc(N)nc(Cl)n1`, the result (in [14]; with THRA (gene 7067) [15]; with THRB (gene 7068) [16]; in assay [17]; in assay [18]) was inactive.
Take `C[C@]12C[C@H](O)[C@H]3[C@@H](CCC4=CC(=O)CC[C@@]43C)[C@@H]1CC[C@@H]2C(=O)CO`: the result (with PGR (gene 5241); in [2]; in the assay with THRA (gene 7067) [9]; with THRB (gene 7068) [10]; in assay [11]; in assay [13]) was inactive.
For the compound `C[C@]12CC[C@@H]3c4ccc(O)cc4C[C@@H](CCCCCCCCCS(=O)CCCC(F)(F)C(F)(F)F)[C@H]3[C@@H]1CC[C@@H]2O` (some centres not stated), the concentration at half-maximal activity (AC50) with PGR (gene 5241) was 5.78 µM (active). Also, the result (in assay [1]; in assay [2]; in assay [8]; in [11]; with THRB (gene 7068) [12]; in assay [19]) was inactive. Besides, the result in assay [3], in assay [4], in [5], in assay [6], in assay [7] and in assay [13] was inactive.

The record behind these values is PubChem BioAssay (EPA / NIEHS).
